A short description of assay [1]: NCI Yeast Anticancer Drug Screen. Data for the rad50 strain (AID 155).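 Also: 0% = growth of vehicle-only cultures of the same strain.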 To be noted: S. cerevisiae rad50 strain growth inhibition, hits give high values. Put shortly: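 Genetically altered yeast (DNA repair pathway); compound treatment; growth inhibition vs vehicle ctrl.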
Assay [2] can be described thus: NCI Yeast Anticancer Drug Screen. Data for the mec2-1 strain (AID 157). To be noted: S. cerevisiae mec2-1 strain, hits give high values. The method in brief:
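Using mec2-1 yeast: add compound, measure growth, express inhibition versus vehicle-treated cultures.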

Assay [3] is described as follows: NCI Yeast Anticancer Drug Screen. Data for the sgs1 mgt1 strain (AID 161).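 Also: 0% = growth of cultures given vehicle only.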 To be noted: S. cerevisiae sgs1 mgt1 strain, hits give high values. The method in brief: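 Percent growth inhibition was derived by comparing compound-exposed mutant yeast with vehicle-exposed cultures. The strain carries alterations in DNA damage repair.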
The nature of assay [4]: NCI Yeast Anticancer Drug Screen. Data for the cln2 rad14 strain (AID 165).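 Also: 0% = growth equal to vehicle treated cultures.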 To be noted: S. cerevisiae cln2 rad14 strain, hits give high values. The method in brief:
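Yeast strain cln2 rad14, bearing defects in cell cycle control and DNA repair, serves as the test system; values reflect growth inhibition compared with vehicle.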

A short description of assay [5]: NCI Yeast Anticancer Drug Screen. Data for the bub3 strain (AID 167). To be noted: S. cerevisiae bub3 mutant strain, hits give high values. The method in brief: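 Yeast carrying a defined mutation is treated with each compound, and growth is compared with that of vehicle-exposed cells to give inhibition.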
Assay [6] can be described thus: NCI Yeast Anticancer Drug Screen. Data for the mlh1 rad18 strain (AID 175). The following applies: S. cerevisiae mlh1 rad18 strain growth inhibition, hits give high values. The method in brief: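 Steps: expose repair-defective yeast to compound; measure growth; express inhibition against vehicle-treated controls.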
Where [7] appears, read: at 5.0 µM (retest, dose inferred, filed as 0.5).
The mark [8] stands for this setting: at 50.0 µM (retest, dose inferred, filed as 5.0).

The structures appear in SMILES notation. This is part of a sample that, as a whole, favours compounds with a hit. Of some 79,000 tested, about 15% had one in any assay. Values without a mark were called inactive. The source made the active and inactive calls. Rule as the data show it: active = growth inhibition above about 70%; inactive = the rest.

For `O=C1C(=O)C(Cl)=C(Cl)C(Cl)=C1Cl`, the growth inhibition in assay [1] (setting [7]) is -3%; in assay [1] (setting [8]), 97% (active); in assay [1] (at 50.0 µM) it was 99.3% (active); in assay [2] (setting [7]), 7%; in assay [2] (setting [8]) it was 99% (active); in assay [2] (at 50.0 µM), 99.7% (active). Also, the growth inhibition in assay [3] (setting [7]) is 1%; in assay [3] (setting [8]), 95% (active); in assay [3] (at 50.0 µM), 99.5% (active); in assay [4] (setting [7]), -12%; in assay [4] (setting [8]), 98% (active); in assay [4] (at 50.0 µM) it was 98.5% (active). Moreover, the growth inhibition in assay [5] (setting [7]) was -25%; in assay [5] (setting [8]) it was 97% (active); in assay [5] (at 50.0 µM), 99.3% (active); in assay [6] (setting [7]), -7%; in assay [6] (setting [8]) it was 98% (active); in assay [6] (at 50.0 µM), 99.1% (active).
With `CCCc1cc2c(cc1O)CC[C@@H]1[C@@H]2CC[C@]2(C)[C@@H](O)CC[C@@H]12`, the growth inhibition is -25% in assay [1] (setting [7]); 96% (active) in assay [1] (setting [8]); 86.5% (active) in assay [1] (at 50.0 µM); -30% in assay [2] (setting [7]); 96% (active) in assay [2] (setting [8]); 85.8% (active) in assay [2] (at 50.0 µM). For the same molecule, the growth inhibition in assay [3] (setting [7]) was -30%; in assay [3] (setting [8]), 98% (active); in assay [3] (at 50.0 µM), 84.5% (active); in assay [4] (setting [7]), -4%; in assay [4] (setting [8]) it was 77% (active); in assay [4] (at 50.0 µM) it was 88.5% (active). Moreover, the growth inhibition in assay [5] (setting [7]) was -33%; in assay [5] (setting [8]), 97% (active); in assay [5] (at 50.0 µM) it was 87.6% (active); in assay [6] (setting [7]), -46%; in assay [6] (setting [8]), 96% (active); in assay [6] (at 50.0 µM), 80.7% (active).
On to `CC(=O)N(O)c1ccc2c(c1)Cc1cc(F)ccc1-2`, for which the growth inhibition was 75% (active) in assay [1] (setting [7]); 37% in assay [1] (setting [8]); 97% (active) in assay [1] (at 50.0 µM); 34% in assay [2] (setting [7]); 29% in assay [2] (setting [8]); 94% (active) in assay [2] (at 50.0 µM). The growth inhibition is 65% in assay [3] (setting [7]); 35% in assay [3] (setting [8]); 97.1% (active) in assay [3] (at 50.0 µM); 45% in assay [4] (setting [7]); 21% in assay [4] (setting [8]); 92.5% (active) in assay [4] (at 50.0 µM). The growth inhibition in assay [5] (setting [7]) was -14%; in assay [5] (setting [8]) it was 80% (active); in assay [5] (at 50.0 µM), 97.8% (active); in assay [6] (setting [7]), 49%; in assay [6] (setting [8]), 57%; in assay [6] (at 50.0 µM) it was 96.5% (active).
Regarding `CCOC(=O)c1c(Br)c(-c2ccc(Br)cc2)c(Br)n1C`, the growth inhibition in assay [1] (setting [7]) was -6%; in assay [1] (setting [8]) it was 1%; in assay [1] (at 50.0 µM) it was 7.95%; in assay [2] (setting [7]), -7%; in assay [2] (setting [8]), -29%; in assay [2] (at 50.0 µM), -16.1%. Further, the growth inhibition in assay [3] (setting [7]) is -11%; in assay [3] (setting [8]), -1%; in assay [3] (at 50.0 µM), -6.25%; in assay [4] (setting [7]), 29%; in assay [4] (setting [8]) it was -25%; in assay [4] (at 50.0 µM), 24.1%. The growth inhibition in assay [5] (setting [7]) was -11%; in assay [5] (setting [8]) it was -15%; in assay [5] (at 50.0 µM), -7%; in assay [6] (setting [7]) it was -8%; in assay [6] (setting [8]), -12%; in assay [6] (at 50.0 µM) it was -10.6%.
For `CC12CC(Sc3ccccc3N1)c1ccccc1O2` (stereo not given), the growth inhibition in assay [1] (setting [7]) is 37%; in assay [1] (setting [8]), 54%; in assay [1] (at 50.0 µM), 42.2%; in assay [2] (setting [7]), 28%; in assay [2] (setting [8]) it was 46%; in assay [2] (at 50.0 µM) it was 25.3%. Also, the growth inhibition in assay [3] (setting [7]) was 43%; in assay [3] (setting [8]), 80% (active); in assay [3] (at 50.0 µM), 51.8%; in assay [4] (setting [7]), 33%; in assay [4] (setting [8]) it was 40%; in assay [4] (at 50.0 µM) it was 27.4%. The growth inhibition in assay [5] (setting [7]) was 40%; in assay [5] (setting [8]) it was 73% (active); in assay [5] (at 50.0 µM) it was 76.3% (active); in assay [6] (setting [7]), 40%; in assay [6] (setting [8]), 73% (active); in assay [6] (at 50.0 µM), 44.5%.
In the case of `COc1ccc(CC2=CC(=O)C(=O)C=C2C)cc1`, the growth inhibition in assay [1] (setting [7]) was 2%; in assay [1] (setting [8]) it was 27%; in assay [1] (at 50.0 µM) it was 47.4%; in assay [2] (setting [7]), 0%; in assay [2] (setting [8]), 29%; in assay [2] (at 50.0 µM) it was 11.2%. Besides, the growth inhibition in assay [3] (setting [7]) is 9%; in assay [3] (setting [8]), 39%; in assay [3] (at 50.0 µM), 47%; in assay [4] (setting [7]) it was 0%; in assay [4] (setting [8]), 4%; in assay [4] (at 50.0 µM), 11.2%. Besides, the growth inhibition in assay [5] (setting [7]) is -2%; in assay [5] (setting [8]) it was 21%; in assay [5] (at 50.0 µM), 38%; in assay [6] (setting [7]), 14%; in assay [6] (setting [8]), 51%; in assay [6] (at 50.0 µM) it was 36.4%.
As to `COc1cc2c(c(OC)c1OC)-c1ccc(O)c(=O)cc1C(N=Cc1ccccc1)CC2` (stereo not given), the growth inhibition was -5% in assay [1] (setting [7]); -5% in assay [1] (setting [8]); -17.9% in assay [1] (at 50.0 µM); -6% in assay [2] (setting [7]); -7% in assay [2] (setting [8]); -4.45% in assay [2] (at 50.0 µM). Moreover, the growth inhibition was -8% in assay [3] (setting [7]); -3% in assay [3] (setting [8]); -5.3% in assay [3] (at 50.0 µM); -7% in assay [4] (setting [7]); 4% in assay [4] (setting [8]); 31.9% in assay [4] (at 50.0 µM). The growth inhibition in assay [5] (setting [7]) is -2%; in assay [5] (setting [8]), -2%; in assay [5] (at 50.0 µM) it was 0.2%; in assay [6] (setting [7]), -2%; in assay [6] (setting [8]), 0%; in assay [6] (at 50.0 µM), 18.8%.
On to `COc1ccc(C)cc1NC(=O)ON=C1CCCCC1`, for which the growth inhibition is 45% in assay [1] (setting [7]); 83% (active) in assay [1] (setting [8]); 88.2% (active) in assay [1] (at 50.0 µM); 35% in assay [2] (setting [7]); 88% (active) in assay [2] (setting [8]); 91.8% (active) in assay [2] (at 50.0 µM). For the same molecule, the growth inhibition in assay [3] (setting [7]) is 47%; in assay [3] (setting [8]), 92% (active); in assay [3] (at 50.0 µM), 91.9% (active); in assay [4] (setting [7]), 38%; in assay [4] (setting [8]), 81% (active); in assay [4] (at 50.0 µM), 90.5% (active). The growth inhibition in assay [5] (setting [7]) was 30%; in assay [5] (setting [8]) it was 91% (active); in assay [5] (at 50.0 µM), 91.7% (active); in assay [6] (setting [7]), 48%; in assay [6] (setting [8]), 94% (active); in assay [6] (at 50.0 µM) it was 90.5% (active).
Take `CCn1c2ccccc2c(=O)c2c(OC)ccc(OC)c21`: the growth inhibition in assay [1] (setting [7]) was 2%; in assay [1] (setting [8]), 73% (active); in assay [1] (at 50.0 µM), 77.6% (active); in assay [2] (setting [7]), 4%; in assay [2] (setting [8]), 51%; in assay [2] (at 50.0 µM), -1.7%. Also, the growth inhibition was 0% in assay [3] (setting [7]); 94% (active) in assay [3] (setting [8]); 81.5% (active) in assay [3] (at 50.0 µM); -1% in assay [4] (setting [7]); 24% in assay [4] (setting [8]); 49.4% in assay [4] (at 50.0 µM). For the same molecule, the growth inhibition in assay [5] (setting [7]) is 28%; in assay [5] (setting [8]), 75% (active); in assay [5] (at 50.0 µM) it was 52.6%; in assay [6] (setting [7]), -1%; in assay [6] (setting [8]) it was 87% (active); in assay [6] (at 50.0 µM), 89.8% (active).
Take `COc1ccc2c(c1)CC1c3c(ccc(OC)c3O)CC2N1C` (stereo not given): the growth inhibition is -15% in assay [1] (setting [7]); 56% in assay [1] (setting [8]); 86.7% (active) in assay [1] (at 50.0 µM); -44% in assay [2] (setting [7]); 37% in assay [2] (setting [8]); 91.3% (active) in assay [2] (at 50.0 µM). Moreover, the growth inhibition in assay [3] (setting [7]) is -6%; in assay [3] (setting [8]), 59%; in assay [3] (at 50.0 µM), 93.7% (active); in assay [4] (setting [7]), -24%; in assay [4] (setting [8]) it was 52%; in assay [4] (at 50.0 µM) it was 92.5% (active). The growth inhibition in assay [5] (setting [7]) is -4%; in assay [5] (setting [8]), 75% (active); in assay [5] (at 50.0 µM) it was 92% (active); in assay [6] (setting [7]) it was -55%; in assay [6] (setting [8]) it was 61%; in assay [6] (at 50.0 µM), 89.5% (active).
